Laboratory results: PubChem BioAssay AID463173 (ICCB-Longwood Screening Facility, Harvard Medical School, 2010)
About 4,300 (8.3%) of roughly 52,000 compounds were called active. Shown is part of a subset that was picked to be rich in actives. Values without a mark were called inactive. Cut-off read from the data, not from the text of the source: active = survival mostly below about 52% (no sharp cut-off); inactive = mostly above about 56%.

Each compound was assayed on DeltatarO mutant (assay: growth inhibition of S. aureus wild type versus tarO mutant, primary screen, teichoic acid synthesis inhibitors, RN4220, OD600 (AID 463173)). Settings: OD600, 18 h, active compounds read low, screened at 18.75 µg/mL (by protocol).

| SMILES | survival |
| --- | --- |
| CCn1c(=O)c2cc(C(=O)N3CCN(c4cccc(Cl)c4)CC3)sc2c2ccccc21 | 62% |
| CCc1ccc(NC(=O)CN2C(=O)C3(SCC(=O)N3c3ccccc3)c3ccccc32)cc1 (stereo not drawn) | 129% |
| CN1C(C(=O)Nc2ccc(OC(F)(F)F)cc2)=CC(c2ccc3c(c2)OCO3)=NS1(=O)=O | 80% |
| CCOC(=O)c1c(C)sc(-c2c(-c3ccc4c(c3)OCCO4)[nH]c3c2c(=O)n(C)c(=O)n3C)c1O | 128% |
| CC(=O)N1c2ccccc2N(C)C(=O)C1(C)C | 88% |
| NS(=O)(=O)c1ccc(NC(=O)c2ccc3c(c2)CCN3S(=O)(=O)c2ccccc2)cc1 | 43% (active) |
| Cc1ccc2c(c1)nc(SCC(O)c1ccc(Br)cc1)n2C (stereo not drawn) | 70% |
| COc1ccc(CNc2nc(-c3ccco3)nn2S(=O)(=O)c2ccc(Cl)cc2)cc1OC | 61% |
| COc1ccc(Cl)cc1NC(=O)CSc1nc(-c2ccco2)cc(C(F)(F)F)n1 | 31% (active) |
| Cc1cccc(CNC(=O)Cn2nc(C)n3c(cc4cc(F)ccc43)c2=O)c1 | 77% |
| CCOc1cc(C2C(C(=O)OC)=C(C)NC3=C2C(=O)c2ccccc23)cc(Br)c1OCC (stereo not drawn) | 47% |
| CCOc1ccc(N(CC(=O)Nc2ccc3c(c2)OCO3)S(=O)(=O)c2ccccc2)cc1 | 87% |
| CCCSc1oc(-c2ccco2)nc1S(=O)(=O)c1ccc(Br)cc1 | 55% |
| Cc1ccc2c(c1)N(CC(=O)N(Cc1cccnc1)C1CCCC1)C(=O)C(C)O2 (stereo not drawn) | 97% |
| COc1ccc(Cn2c(CNS(=O)(=O)c3ccc(C)c(C)c3)nc3cccnc32)cc1 | 17% (active) |
| Cc1ccc(NC(=O)c2sc3nc(-c4ccc(F)cc4)cn3c2C)c(C)c1 | 81% |
| Cc1nn2c(=O)cc(COC(=O)COc3ccccc3C)nc2s1 | 101% |
| COc1ccc2oc(-c3ccc(C)c(NC(=O)c4ccc5c(c4)OCCO5)c3)nc2c1 | 70% |
| O=C(NCc1ccccc1)C(=O)Nc1ccc2nc3n(c(=O)c2c1)CCCCC3 | 88% |
| COc1ccc(C(=O)NCc2ccc3c(c2)CCN3C(=O)c2ccc(C)cc2)cc1 | 82% |
| CCCCOC(=O)CSc1nnc(-c2ccc(C)cc2)o1 | 12% (active) |
| CCN(CCCNC(=O)c1cc2cc3ccc(OC)cc3nc2s1)c1cccc(C)c1 | 83% |
| CCOc1ccc(-c2nnc(SCC(=O)c3ccccc3)n2-c2ccccc2)cc1 | 136% |
| CC1CCCN(S(=O)(=O)c2ccc(NC(=O)c3nc(SC(C)C)ncc3Cl)cc2)C1 (stereo not drawn) | 44% (active) |

| SMILES | survival |
| --- | --- |
| Cc1cc(F)ccc1S(=O)(=O)Nc1ccc2oc3c(c2c1)CC(C)CC3 (stereo not drawn) | 56% |
| COc1ccc(NC(=O)CSc2nnc(NC(=O)Nc3ccccc3)s2)c(OC)c1 | 47% (active) |
| Cc1ccc(NC(=O)C2CCCN(c3ncnc4onc(-c5ccc(F)cc5)c34)C2)c(Cl)c1 (stereo not drawn) | 71% |
| Cc1ccc(NC(=O)C2Cc3ccccc3N2C(=O)c2ccccc2)cc1Cl (stereo not drawn) | 78% |
| COC(=O)c1ccc(Cl)cc1NC(=O)N1CCCn2nc(C)cc21 | 94% |
| COc1ccc(C2CC(=O)N(CC(=O)Nc3cc(C)ccc3C)c3ccccc3S2)cc1 (stereo not drawn) | 79% |
| COc1cc(S(=O)(=O)N2CCN(c3ccccc3F)CC2)c(OC)cc1Cl | 87% |
| CCOC(=O)CNC(=O)c1cc2c(=O)n3cccc(C)c3nc2s1 | 179% |
| O=C(Nc1cccc(F)c1)c1ccc(-c2ccccc2)s1 | 82% |
| COc1cc(C(=O)N(Cc2cccnc2)c2nc3cc(C)c(C)cc3s2)cc(OC)c1OC | 49% |
| O=C(COc1ccccc1)Nc1ccc(S(=O)(=O)N(Cc2ccccc2)c2ccccc2)cc1 | 61% |
| CC(C)CC(=O)NCC1(N(C)C)CCCCC1 | 84% |
| Cc1cccc(-c2nc(S(=O)(=O)c3ccc(F)cc3)c(N3CCN(c4ccccc4)CC3)o2)c1 | 110% |
| CCCSCCCNC(=O)CN1C(=O)COc2ccc(S(=O)(=O)N3CCC(C)CC3)cc21 | 90% |
| CCc1ccccc1Nc1nc2cc(Cl)c(Cl)cc2nc1-n1nc(C)cc1C | 89% |
| O=C(N/N=C/c1ccc(F)cc1)c1ccc(NC(=O)C2CC2)cc1 | 105% |
| COC(=O)c1sc2cccc(F)c2c1S(=O)(=O)Nc1ccc(N(C)C)cc1 | 66% |
| CC1(c2ccc(Cl)cc2)CC(C)(C)N(C(=O)c2cccc(F)c2)c2ccccc21 (stereo not drawn) | 11% (active) |
| Cn1nc(-c2ccccc2F)c2cc(C(=O)NCc3cccc(Cl)c3)sc21 | 41% (active) |
| CCOc1ccc(S(=O)(=O)N(CC(=O)Nc2ccc3c(c2)OCO3)c2ccccc2)cc1 | 72% |
| CCC(Cn1nnc2ccccc2c1=O)NC(=O)Nc1cc(C)cc(C)c1 (stereo not drawn) | 41% (active) |
| O=c1c2c3c(sc2nnn1Cc1ccc(Br)cc1)CCCC3 | 37% (active) |
| Cc1ccc(CNc2nc(-c3ccco3)nn2S(=O)(=O)c2ccc3ccccc3c2)cc1 | 115% |
| CCOc1ccc(NC(=O)c2oc3ccccc3c2NC(=O)c2cc(C)cc(C)c2)cc1 | 82% |

| SMILES | survival |
| --- | --- |
| Cc1noc(Cn2c(=O)c3cc4c(cc3n(CC(=O)Nc3cccc(Cl)c3)c2=O)OCO4)n1 | 122% |
| COc1ccc(C2=C(C(C)=O)Sc3nnc(-c4ccccc4)n3N2C(C)=O)cc1 | 87% |
| Cc1ccc(NC(=O)C(Cc2ccccc2)NS(=O)(=O)c2cccs2)cc1Cl (stereo not drawn) | 90% |
| COc1ccc(CC(=O)Nc2ccc(-c3nc4ccccc4s3)cc2Cl)cc1 | 69% |
| Cc1c(NC(=O)c2sc3ccccc3c2Cl)cccc1-c1nc2ccccc2o1 | 53% |
| Cc1cc2oc(C(=O)Nc3sc4c(c3C(=O)NCC3CCCO3)CCC4)cc(=O)c2cc1C (stereo not drawn) | 36% (active) |
| COc1ccccc1C(=O)Nc1c(C(=O)Nc2ccccc2F)oc2ccccc12 | 13% (active) |
| CCOc1cccc(C(=O)Nc2ccc(Cl)cn2)c1 | 72% |
| CCCCOC(=O)c1ccc(NC(=O)c2ccc3c(c2)CCN3S(=O)(=O)c2ccccc2)cc1 | 57% |
| Cn1c(=O)n(C)c2cc(NS(=O)(=O)c3ccc(F)cc3)c(NCc3ccccc3)cc21 | 68% |
| Cc1ccc(OCCSc2nc3ccccc3n2CC(=O)N2CCOCC2)cc1C | 53% |
| COCC(=O)N1CCC(n2nnc3cc(F)ccc32)CC1 | 53% |
| COC(=O)c1cc(S(=O)(=O)N2CCN(c3ccc(F)cc3)CC2)cn1C | -5% (active) |
| COc1ccc2c(c1)CCc1c(C(=O)Nc3c(C)nn(Cc4ccccc4)c3C)noc1-2 | 118% |
| CCCC(CCC)C(=O)Nc1cccc(-c2cn3cccnc3n2)c1 | 83% |
| COc1ccc(-c2cc(C(=O)NCc3ccc(F)cc3)no2)cc1 | 178% |
| COc1ccc(NC(=O)c2c(NC(=O)Cc3ccccc3)sc3c2CCCC3)cc1 | 124% |
| CCOc1ccc(-n2nc(CO)c(C(=O)NCc3cccc(OC)c3)n2)cc1 | 41% (active) |
| Cc1ccc(C)c(-c2nc(Cn3c(=O)cc(-c4ccccc4)c4c(C)nn(C)c43)c(C)o2)c1 | 130% |
| COc1ccc(S(=O)(=O)N(CCc2ccccc2)CC(=O)Nc2cc(Cl)ccc2C)cc1 | 58% |
| CC(=O)Nc1ccc(I)cc1C(=O)O | 95% |
| COc1ccc(-c2nc(SCC(=O)NC3CCCC3)c(-c3ccc(C)cc3)[nH]2)cc1OC | 57% |
| Cc1ccc(N2CCN(C(=O)c3cnn(-c4ccc(C)c(C)c4)c3C3CCNCC3)CC2)c(C)c1 | 55% |
| CCOC(=O)CSc1nc2sc3c(c2c(=O)n1-c1ccccc1)CC(C(C)C)OC3 (stereo not drawn) | 96% |

| SMILES | survival |
| --- | --- |
| C=Cc1ccc(Cn2c(=O)cc(C)c3c(C)nn(C)c32)cc1 | 8% (active) |
| CCCCc1c(C)[nH]c2ccccc2c1=O | 83% |
| COc1ccccc1NC(=O)C1CCN(S(=O)(=O)c2cn(C)cn2)CC1 | 69% |
| COc1cc(C2c3c(-c4c(C)cc(C)cc4O)n[nH]c3C(=O)N2Cc2ccco2)cc(OC)c1OC (stereo not drawn) | 67% |
| COc1cccc(N2CCN(c3nc4ccc(C(=O)c5ccccc5)cc4n4c(C)nnc34)CC2)c1 | 102% |
| CNCC(O)COc1ccccc1 (stereo not drawn) | 94% |
| O=c1c2cn[nH]c2nc(SCc2c(F)cccc2F)n1-c1ccc(Cl)cc1 | 91% |
| COc1ccccc1OCC(=O)NCC1(N(C)C)CCCCC1 | 91% |
| CC(C)Sc1ncc(Cl)c(C(=O)Nc2c(C(=O)Nc3ccccc3)oc3ccccc23)n1 | 61% |
| CCOc1ccccc1NC(=O)CSc1ncc2c(n1)-c1ccccc1N(CC)S2(=O)=O | 92% |
| Cc1nn(-c2ccc(N3CCOCC3)nn2)c(C)c1CCC(=O)NCc1ccc(Cl)cc1 | 107% |
| Cc1ccc(CN(Cc2ccco2)C(=O)COc2ccc(C)c(C)c2)cc1 | 68% |
| CCOc1cc2sc(N3CCC(C(=O)Nc4ccc(C)cc4C)CC3)nc2cc1Br | 71% |
| COc1ccc(CNC(=O)Cn2nc3c(cc2=O)CCCC3)cc1 | 46% (active) |
| CCc1c(C)c2ccc(O)c(CN3CCN(c4ccc(OC)cc4)CC3)c2oc1=O | 55% |
| O=C1CN(C(=O)COc2ccccc2)C(c2ccc(F)cc2)c2cc(Br)ccc2N1 (stereo not drawn) | 33% (active) |
| CCN(CC)C(=O)Cn1c(=O)sc2ccccc21 | 85% |
| Cc1ccc(NC(=O)Cn2cc(C(=O)C3CCCCC3)c3ccccc32)cc1 | 62% |
| CCN1CCN(C(=O)c2ccc3c(c2)N(Cc2cccc(F)c2)C(=O)c2ccccc2S3)CC1 | 85% |
| COc1ccccc1C(=O)Nc1ccc2nc(N3CCC(C)CC3)cc(C)c2c1 | 3% (active) |
| Cc1cccc(N2CCN(c3nc4ccc(C(=O)c5ccccc5)cc4n4cnnc34)CC2C)c1 (stereo not drawn) | 76% |
